Records with an inconclusive call do not appear. Calls of active or inactive are those of the source. Calls follow the shape of the dose curve; as a rule, active = well fitted inhibition curve with a large enough effect; inconclusive = small, poorly fitted or top-dose-only effect; inactive = flat fitted curve, though single readings scatter. Where a SMILES comes first, the peptide text is derived from it. Bridges are numbered along the chain shown (N, C = ends). [ ]: non-standard residue; d: D form. The star is where a group is joined. X2 = CC[C@H](C)CCCCC(=O)*; Dab = NCC[C@H](N)C(=O)O
system: KB-3-1; experiment: Cytotoxic Profiling of Annotated Libraries Using Quantitative High-Throughput Screening (AID 1296008); conditions: Five cell lines viability, CellTiter-Glo ATP luminescence, 48-72 h; max response: hits give low values; also: nearly all actives have a fitted effect of over 60% in size
Procedure, shortened: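 Cytotoxicity was measured as CellTiter-Glo ATP luminescence, read after 10 min at room temperature. Compound treatment of the cells lasted 48 or 72 hr at 37 degrees Celsius in a qHTS format.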
% is scaled to controls: 0 for no effect and ±100 for the full control effect; potency is read from the fitted curve at half-maximal effect.

Row | SMILES | max response | Potency | outcome
1 | C=C1C(=O)OC2C3=C(C)C(=O)CC3C(C)CC(O)C12 (centres undefined) | 9.21% (inactive) | – | –
2 | Cc1ccc(S(=O)(=O)N2CCC[C@H]2c2ccc(F)cc2)cc1 | -12.3% (inactive) | – | –
3 | CCN(CC)C(=O)c1ccc(Nc2nc(OCC3CCCCC3)c3[nH]cnc3n2)cc1 | – | 14.6 µM (active) | –
4 | CCC/C=C/c1cc2c(C=O)c(O)c(CC=C(C)C)cc2o1 | 3.3% (inactive) | – | –
5 | CCCOc1ccc(CCc2nc3cc(-c4c(C)noc4C)ccc3n2CCN2CCOCC2)cc1 | -3.99% (inactive) | – | –
6 | CN(C)CCN(Cc1ccc(-c2ccc(CNCCc3ccccc3)cc2)cc1)C(=O)CCC1CCCC1 | – | 4.61 µM (active) | –
7 | O=C(Nc1ccnc(NC(=O)C2CC2)c1)c1c(Cl)cccc1Cl | – | 20.6 µM (active) | –
8 | CC[C@H](C)CCCCC(=O)N[C@@H](CCN)C(=O)N[C@H](C(=O)N[C@@H](CCN)C(=O)N[C@H]1CCNC(=O)[C@H]([C@@H](C)O)NC(=O)[C@H](CCN)NC(=O)[C@H](CCN)NC(=O)[C@H](CC(C)C)NC(=O)[C@@H](CC(C)C)NC(=O)[C@H](CCN)NC1=O)[C@@H](C)O (X2-[Dab]T[Dab][Dab][Dab][dL]L[Dab][Dab]T; lactam 4-C) | -11.4% (inactive) | – | –
9 | CC(=O)O[C@@H]1[C@@H](OC(C)=O)[C@H](C)O[C@@H](O[C@H]2[C@@H]3C=CO[C@@H](O[C@@H]4O[C@H](CO)[C@@H](O)[C@H](O)[C@H]4O)[C@@H]3[C@@]3(CO)O[C@@H]23)[C@@H]1OC(=O)/C=C/c1ccccc1 | 2.67% (inactive) | – | –
10 | CC(=O)S[C@@H]1CC2=CC(=O)CC[C@]2(C)[C@H]2CC[C@@]3(C)[C@@H](CC[C@@]34CCC(=O)O4)[C@H]12 | -24% (inactive) | – | –
11 | O=c1cc(N2CCOCC2)nc2c3ccccc3ccn12 | -19.2% (inactive) | – | –
12 | C=C1C(=O)O[C@H]2C1CCC(C)=C1C(=O)C=C(C)[C@@]12O (some centres undefined) | -10.7% (inactive) | – | –
13 | CC(C)NC(=O)N1CC[C@H](N=C2Nc3cc(F)ccc3N(CC(F)F)c3ccc(Cl)cc32)C1 | -1.78% (inactive) | – | –
14 | CC(C)(C)CC(=O)OCC(=O)[C@@]12OC(C)(C)O[C@@H]1C[C@H]1[C@@H]3CCC4=CC(=O)C=C[C@]4(C)[C@@]3(F)[C@@H](O)C[C@@]12C | 0.193% (inactive) | – | –
15 | C=C1C(=O)O[C@@H]2C[C@]3(C)[C@@H](CCC(C)O)[C@@H]3C[C@H]12 (some centres undefined) | – | – | inactive
16 | COc1cc2ncnc(Oc3ccc(CC(=O)Nc4cnn(C(C)C)c4)cc3)c2cc1OC | 0.878% (inactive) | – | –
17 | COc1cc(CCO)ccc1O[C@@H]1O[C@H](CO)[C@@H](O)[C@H](O)[C@H]1O | 7.87% (inactive) | – | –
18 | CON=C1C[C@]2(C[C@@H]3C[C@@H](C/C=C(\C)C[C@@H](C)/C=C/C=C4\CO[C@@H]5[C@H](O)C(C)=C[C@@H](C(=O)O3)[C@]45O)O2)O[C@H](/C(C)=C/C(C)C)[C@H]1C | – | 20.6 µM (active) | –
19 | C=C(C)[C@@H]1CC=C(COC(=O)NC(=O)c2ncn3c(=O)n(C)nnc23)CC1 | 2.36% (inactive) | – | –
20 | CCC(C)C(=O)OC1C(C)C2(O)C(C=C(CO)CC3(O)C(=O)C(C)=CC32)C2C(C)(C)C12OC(=O)C(C)C (centres undefined) | 7.48% (inactive) | – | –

Row | SMILES | max response | Potency | outcome
21 | CC(=O)O[C@@H]1[C@H](O[C@@H]2O[C@@H](CO)[C@H](O)[C@H]2O)[C@@H](O[C@@H]2O[C@@H](C)[C@H](O[C@@H]3OC[C@@H](O)[C@H](O)[C@H]3O)[C@@H](O)[C@H]2O)[C@H](OC(=O)[C@]23CCC(C)(C)C[C@H]2C2=CCC4[C@@]5(C)CC[C@H](O[C@@H]6O[C@H](C(=O)O)[C@@H](O)[C@H](O)[C@H]6O[C@@H]6O[C@H](CO)[C@H](O)[C@H](O)[C@H]6O)[C@@](C)(C=O)C5CC[C@@]4(C)[C@]2(C)C[C@H]3O)O[C@@H]1C (some centres undefined) | 8.09% (inactive) | – | –
22 | N#Cc1ccc(COc2ccc(-c3cccc4nc(NC(=O)C5CC5)nn34)cc2)cn1 | -6.55% (inactive) | – | –
23 | CCOC(=O)[C@H](CCc1ccccc1)N[C@H]1CCCN2CCC[C@@H](C(=O)O)N2C1=O | 1.33% (inactive) | – | –
24 | C[C@H](Oc1cc(-n2cnc3ccc(CN4CCN(C)CC4)cc32)sc1C(N)=O)c1ccccc1C(F)(F)F | – | 1.03 µM (active) | –
25 | O=P(O)(O)OC(Cn1cncn1)(Cn1cncn1)c1ccc(F)cc1F | -21.6% (inactive) | – | –
26 | Cc1cc(Nc2ccccc2C(=O)O)ccc1Cl | -5.19% (inactive) | – | –
27 | C=C1C(=O)O[C@@H]2C[C@H](C)[C@@H]3CC(=O)[C@H](O)[C@@]3(C)C[C@H]12 | – | – | inactive
28 | CCNC(=O)C#Cc1ccc2c(C(=Nc3ccc(CN(C)C)cc3)c3ccccc3)c(O)[nH]c2c1 | – | 0.0282 µM (active) | –
29 | CCOC(=O)[C@H](CCc1ccccc1)N[C@@H](C)C(=O)N1CC2(C[C@H]1C(=O)O)SCCS2 | -20.5% (inactive) | – | –
30 | CC(C)(O)C1Cc2c(ccc(C(=O)CCc3ccccc3)c2O)O1 (centres undefined) | -17.9% (inactive) | – | –
31 | Cc1ccc(NC(=O)N2CCN(c3nc(N)nc4sc(-c5cccnc5)nc34)CC2)cc1 | -18.9% (inactive) | – | –
32 | CC(O)(C(=O)O)C1CCC2(C)C1CCC1(C)C2CCC2C3(C)CCC(O)C(C)(COC4OC(CO)C(O)C(O)C4O)C3CCC21C (centres undefined) | 1.95% (inactive) | – | –
33 | O=C(Nc1ccc(/C=C/c2ccc(NC(=O)c3cc(S(=O)(=O)O)c4cccnc4c3O)cc2S(=O)(=O)O)c(S(=O)(=O)O)c1)c1cc(S(=O)(=O)O)c2cccnc2c1O | 0.4% (inactive) | – | –
34 | CCC(=O)OCC(=O)[C@@]1(OC(=O)CC)[C@H](C)C[C@H]2[C@@H]3CCC4=CC(=O)C=C[C@]4(C)[C@@]3(F)[C@@H](O)C[C@@]21C | -9.03% (inactive) | – | –
35 | C=C[C@@]1(C)CCC2C(=CCC3[C@]2(C)CCC[C@@]3(C)C(=O)O)C1 (some centres undefined) | -10.5% (inactive) | – | –
36 | C=C1C(=O)OC2/C=C(\C)CC/C=C(\C)CC(OC(C)=O)C12 (centres undefined) | 3.33% (inactive) | – | –
37 | C=C[C@]1(C)C[C@H](O)[C@H]2C(=C)C(=O)O[C@@H]2[C@H]1C(=C)CO | – | – | inactive
38 | C=CCNC1=C2C[C@@H](C)C[C@H](OC)[C@H](O)[C@@H](C)/C=C(\C)[C@H](OC(N)=O)[C@@H](OC)/C=C\C=C(/C)C(=O)NC(=CC1=O)C2=O | -34.3% (inactive) | – | –
39 | CCCOc1ccc2nc(NC(=O)OC)sc2c1 | – | 10.3 µM (active) | –

Source: PubChem BioAssay (NCATS)
